Reference: paper PMC13083723 (Patterns, 2026)
In all, about 5,400 compounds went through this assay and about 190 (3.5%) showed an effect of 50% or more. The sample as a whole holds a higher share of strong results than the screen did.

What follows are compounds tested on Vero-E6 (assay: primary screen, phospholipidosis by LipidTOX staining; higher = more effect of the substance). Settings: 10 µM.
In short: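 Single-concentration screen at 10 μM, with DMSO 0.1 v/v % and amiodarone 10 μM as controls. Read-out is LipidTOX Red phospholipid staining, which tolerates aldehyde fixation, in Vero-E6 cells.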
Work on COc1cc2ncn(-c3cc(OCc4ccccc4C(F)(F)F)c(C(N)=O)s3)c2cc1OC yielded a result_ITMP of -2.1%. C=C1CC[C@H](O)C/C1=C/C=C1\CCC[C@]2(C)[C@@H]([C@H](C)CCCC(C)(C)O)CC[C@@H]12 was tested, and the result_ITMP was -0.38%. With C[C@@H]1CC2C3CCC4=CC(=O)C=C[C@]4(C)[C@@]3(F)[C@@H](O)C[C@]2(C)[C@@]1(O)C(=O)COP(=O)([O-])[O-] (stereo partly drawn) the result_ITMP was -3.97%. For CC(C)(N)c1cc(C(=O)N[C@@H]2CCc3ccc(OC4=C5CCC(=O)N=C5NC=C4)cc3C2)cc(C(F)(F)F)c1, the result_ITMP was 28.9%. Work on Cc1nnc(SCC2=C(C(=O)[O-])N3C(=O)[C@@H](NC(=O)Cn4cnnn4)[C@H]3SC2)s1 yielded a result_ITMP of -0.51%. c1ccc(C2CN3CCSC3=N2)cc1 (stereo not drawn) [R4A_0001404_001 / SPE_K73107279] was tested, and the result_ITMP was -7.98%. C[C@@H]([C@H](O)c1ccc(O)cc1)N1CCC(Cc2ccccc2)CC1.C[C@H]([C@@H](O)c1ccc(O)cc1)N1CCC(Cc2ccccc2)CC1 was tested, and the result_ITMP was 8.99%. COc1ccc2[nH]c3nnc(C)c-3c(NCCOCCO)c2c1 was tested, and the result_ITMP was -1.31%. CN(C)CCCN1c2ccccc2CCc2ccccc21 was tested, and the result_ITMP was 23.6%. COc1c(C)c(C(=O)c2ccc(N)c(C(=O)[O-])c2)n2ccccc12 showed a result_ITMP of -3.94%. Work on CN(C)CCCN1c2ccccc2Sc2ccc(Cl)cc21 yielded a result_ITMP of 104%. Compound COc1ccc(C(=O)NCc2ccc(OCCN(C)C)cc2)cc1OC has a result_ITMP of 6.48%. O=c1[nH]c2ccccc2c(=O)n1CCCN1CCN(c2ccccc2)CC1 was tested, and the result_ITMP was -3.31%. Compound O=C(N[C@H](Cc1ccccc1)C(=O)O)c1sc2cc(F)ccc2c1Cl has a result_ITMP of -1.39%. Compound COc1cc(N)c(Cl)cc1C(=O)OCCCN1CCCCC1 has a result_ITMP of 0.68%. Compound CC(C)(C)CCN1C[C@@H]2[C@@H](CNC(=O)c3cc(Cl)cc(Cl)c3)[C@@H]2C1 has a result_ITMP of 20.6%. Work on CN(C(=O)Cc1ccccc1)C(CN1CCCC1)c1ccccc1 (stereo not drawn) yielded a result_ITMP of 6.1%. For CNCC[C@H](Oc1cccc2ccccc12)c1cccs1, the result_ITMP was 92.6%. CCN(CC)CCCCNc1ncc2cc(-c3cc(OC)cc(OC)c3)c(NC(=O)NC(C)(C)C)nc2n1 gave a result_ITMP of 90.1%. With CCc1cccc(CC)c1NC(=O)c1nn(C)c2c1CCc1cnc(Nc3ccc(C(=O)NC4CCN(C)CC4)cc3OC(F)(F)F)nc1-2 the result_ITMP was 7.96%. Compound CN(C)c1ccc2nc3ccc(N(C)C)cc3[s+]c2c1 has a result_ITMP of 5.81%. In the case of CC1(S(=O)(=O)[O-])CC(=O)c2ccccc2C1=O (stereo not drawn), the result_ITMP was -0.84%. O=S(=O)(OC[C@H]1O[C@@](COS(=O)(=O)[O][Al]([OH])[OH])(O[C@H]2O[C@H](COS(=O)(=O)[O][Al]([OH])[OH])[C@@H](OS(=O)(=O)[O][Al]([OH])[OH])[C@H](OS(=O)(=O)[O][Al]([OH])[OH])[C@H]2OS(=O)(=O)[O][Al]([OH])[OH])[C@@H](OS(=O)(=O)[O][Al]([OH])[OH])[C@@H]1OS(=O)(=O)[O][Al]([OH])[OH])[O][Al]([OH])[OH] was tested, and the result_ITMP was 6.9%. CN1CCCC(CN2c3ccccc3Sc3ccccc32)C1 (stereo not drawn) showed a result_ITMP of 42.2%. Work on CCN(CC)CCOC(=O)C1(c2ccccc2)CCCC1 yielded a result_ITMP of 2.32%. For Oc1ccnc(S)n1, the result_ITMP was -2.88%. O=C(CCCN1CCC2(CC1)C(=O)N(Cc1cccc(F)c1)CN2c1ccccc1)c1ccc(F)cc1 gave a result_ITMP of 89%. O=c1[n-]c(=O)n(Cl)c(=O)n1Cl was tested, and the result_ITMP was -11.2%. CC(C)N1CCN(c2ccc(C(=O)c3c(-c4ccc(O)cc4)sc4cc(O)ccc34)cc2)CC1 was tested, and the result_ITMP was -7.16%. Compound NC(N)=NC(=O)c1cnn(-c2cccc3ncccc23)c1C1CC1 has a result_ITMP of -1.94%. In the case of CN1CCCC(n2nc(Cc3ccc(Cl)cc3)c3ccccc3c2=O)CC1 (stereo not drawn), the result_ITMP was 57.2%. COCC(=O)O[C@]1(CCN(C)CCCc2nc3ccccc3[nH]2)CCc2cc(F)ccc2[C@@H]1C(C)C showed a result_ITMP of 88.2%. O=C(CCCN1CCC(O)(c2ccc(Br)cc2)CC1)c1ccc(F)cc1 was tested, and the result_ITMP was 14.8%. Compound Cc1ccc2nc(N)nc(O)c2c1Sc1ccncc1 has a result_ITMP of 3.27%. Cc1cc(-c2ccccc2)nnc1NCCN1CCOCC1 was tested, and the result_ITMP was -1.84%. For COc1ccccc1N1CCN(CCCCN2C(=O)CCC2=O)CC1, the result_ITMP was 6.62%. Compound CC(C)Cc1ccc(C(C)C(=O)O)cc1 (stereo not drawn) [R4A_0001344_001 / SPE_K14965640] has a result_ITMP of 1.58%. CN(C)CCC=C1c2ccccc2C=Cc2ccccc21 was tested, and the result_ITMP was 71.1%. With CCn1c(-c2ccc(Cl)cc2)n[nH]c1=O the result_ITMP was -4.76%. With O=S(=O)([O-])Oc1ccc(C(c2ccc(OS(=O)(=O)[O-])cc2)c2ccccn2)cc1 the result_ITMP was -7.14%. Work on O=C(O)CCCCN(CCc1ccccc1OCc1ccc(CCc2ccccc2)cc1)Cc1ccc(C(=O)O)cc1 yielded a result_ITMP of 0.2%. CCc1oc2ccccc2c1C(=O)c1ccc(OCC(=O)O)cc1 was tested, and the result_ITMP was -9.49%. O[C@H]1[C@H]2[C@H](O)CCCN2C[C@H]1O was tested, and the result_ITMP was 0.57%. In the case of CC1(C)CCC[C@]2(C)[C@H]3CC(=O)O[C@]3(C)CC[C@@H]12, the result_ITMP was 1.48%. For CCCCOc1ccc(C(=O)CCN2CCCCC2)cc1, the result_ITMP was 4.72%. Work on COc1cc(CCc2cc(NC(=O)c3ccc(N4C[C@@H](C)N[C@@H](C)C4)cc3)n[nH]2)cc(OC)c1 yielded a result_ITMP of 30.8%. Work on CN[C@@H]1[C@H](OC2[C@H](O[C@H]3[C@H](O)[C@@H](O)[C@H](NC(=N)N)[C@@H](O)[C@@H]3NC(=N)N)O[C@@H](C)[C@]2(O)C=O)O[C@@H](CO)[C@H](O)[C@H]1O (stereo partly drawn) yielded a result_ITMP of -1.71%. With CN(C(=O)CN1C(=O)COc2cc(Cl)c(Cl)cc21)[C@@H](CN1CCCC1)c1ccc(-c2cccc(C(N)=O)c2)cc1 the result_ITMP was 41.8%. For COc1ccc2cc(-c3[nH]c(-c4ccc(S(C)=O)cc4)nc3-c3ccncc3)ccc2c1 (stereo not drawn), the result_ITMP was -3.68%. NC(N)=N/C(N)=N/CCc1ccccc1 gave a result_ITMP of -1.11%. With C[C@H](Oc1cc(-c2cnn(C3CCNCC3)c2)cnc1N)c1c(Cl)ccc(F)c1Cl the result_ITMP was 70.2%. In the case of OCCNCCCOc1cccc(Cl)c1Cl, the result_ITMP was 55.4%. CCOc1ccc(C(=O)OCCN(CC)CC)cc1 showed a result_ITMP of 0.82%. C=CC(=O)N1CCCC(n2nc(-c3ccc(Oc4ccccc4)cc3)c3c(N)ncnc32)C1 (stereo not drawn) gave a result_ITMP of -4.8%. Work on Clc1ccc(C(OCCN2CCCCC2)c2ccccc2)cc1 (stereo not drawn) yielded a result_ITMP of 63.9%. Work on COc1ccc(OCC2c3cc(OC)c(OC)cc3CCN2C(=O)c2cccc(Cl)c2)cc1 (stereo not drawn) yielded a result_ITMP of -4.92%. O=S(=O)([O-])CCSSCCS(=O)(=O)[O-] showed a result_ITMP of -11.7%.
